Records with an inconclusive call do not appear. Entries that show only a call come without a potency. Activity calls are given as the source filed them. The call rests on the fitted dose curve; in most records, active means well fitted activation curve with a large enough effect; inconclusive means small, poorly fitted or top-dose-only effect; inactive means no such curve, though single readings can be large or run the other way.
These compounds were tested against Relaxin receptor 1 (Homo sapiens) (UniProt Q9HBX9) (assay: qHTS Assay for Agonists of the Relaxin Receptor RXFP1: THP1 Hit Validation). Conditions: THP1-RXFP1 cells, cAMP TR-FRET, 30 min; series mostly up to 115 µM.
Sequence of Relaxin receptor 1 (Homo sapiens) (Q9HBX9 whole entry, looked up): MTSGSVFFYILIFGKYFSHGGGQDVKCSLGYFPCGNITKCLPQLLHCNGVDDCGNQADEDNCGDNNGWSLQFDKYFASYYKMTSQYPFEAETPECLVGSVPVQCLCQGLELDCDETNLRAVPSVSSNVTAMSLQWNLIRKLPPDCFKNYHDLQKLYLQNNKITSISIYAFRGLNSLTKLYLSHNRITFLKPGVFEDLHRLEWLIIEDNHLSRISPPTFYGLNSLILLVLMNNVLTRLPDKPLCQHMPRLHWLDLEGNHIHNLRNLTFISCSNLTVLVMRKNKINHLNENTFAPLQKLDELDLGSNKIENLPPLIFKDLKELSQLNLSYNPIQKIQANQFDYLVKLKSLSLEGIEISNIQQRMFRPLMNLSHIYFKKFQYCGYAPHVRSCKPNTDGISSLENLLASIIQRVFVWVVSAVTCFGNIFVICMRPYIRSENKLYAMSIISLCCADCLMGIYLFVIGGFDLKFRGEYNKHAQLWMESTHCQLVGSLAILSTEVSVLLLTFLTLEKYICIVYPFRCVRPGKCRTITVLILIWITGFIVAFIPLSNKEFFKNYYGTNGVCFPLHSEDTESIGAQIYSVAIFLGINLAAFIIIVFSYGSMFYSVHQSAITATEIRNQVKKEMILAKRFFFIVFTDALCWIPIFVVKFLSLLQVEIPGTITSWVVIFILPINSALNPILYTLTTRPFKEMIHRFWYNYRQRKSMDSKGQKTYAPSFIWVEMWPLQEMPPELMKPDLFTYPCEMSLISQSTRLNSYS
How it was run: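 EC50s come from Hill-equation fits of data normalized between buffer (basal) and 29 nM porcine relaxin (100%). cAMP was measured by competitive TR-FRET in lysates of RXFP1-transfected THP1 cells after 30 min compound exposure, with Ro 20174 present.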
For `CCc1cc2c(=O)nc3n(c2s1)Cc1ccccc1/C3=C(/O)c1cccc([N+](=O)[O-])c1`, the Potency was 0.87 µM (active). `CCN(CC)CCCCCC(=O)Nc1ccccc1C(=O)Nc1ccccc1` was tested, and the Potency was “inactive”. For `O=C(Nc1ccccc1)c1ccccc1NC(=O)C1CCCCC1`, the Potency was “inactive”. In the case of `C=CCNc1ncnc2c1ncn2C1OC(CO)C(O)C1O` (configuration not stated), the Potency is reported as “inactive”. For `O=C(Nc1ccccc1C(=O)NCCc1ccc(O)cc1)c1ccco1`, the Potency was “inactive”. With `Cc1ccc(-n2c(=S)[nH]c3sc4c(c3c2=O)CCC4)cc1` the Potency was 8.68 µM (active). For `NS(=O)(=O)c1ccc(CCNC(=O)C2CCN(c3ncnc4c3nc3n4CCCCC3)CC2)cc1`, the Potency was 27.5 µM (active). With `CC1CCCCN1C(=O)c1ccccc1NC(=O)c1ccco1` (configuration not stated) the Potency was “inactive”. In the case of `Cc1ccccc1NC(=O)c1ccccc1NC(=O)c1ccco1`, the Potency is reported as “inactive”. In the case of `COc1ccc(CN2C(=O)c3cccnc3C2=O)cc1S(=O)(=O)NC1CCCCC1`, the Potency is reported as 19.5 µM (active). For `O=C(Nc1ccccc1C(=O)NCc1ccc(Cl)cc1)c1ccco1`, the Potency was “inactive”. In the case of `CN(C)S(=O)(=O)c1cccc(COc2ncnc3c(Cl)cc(Cl)cc23)c1`, the Potency is reported as 5.49 µM (active). In the case of `CCc1cc2cc3c(cc2nc1SCC(=O)Nc1nccs1)OCO3`, the Potency is reported as 21.8 µM (active). With `CC(C)C(=O)Nc1ccc(Nc2ccccc2)cc1` the Potency was “inactive”. With `Cc1cc(Br)c2nc3c(c(C(=O)O)c2c1)CCCCC3` the Potency was 3.08 µM (active). `COc1ccc(CN2C(=O)c3cccnc3C2=O)cc1S(=O)(=O)NC1CCCCC1C` (configuration not stated) was tested, and the Potency was 27.5 µM (active). `COc1ccccc1NC(=O)CCCc1nnc2n(C)c(=O)c3sccc3n12` was tested, and the Potency was 15.4 µM (active). In the case of `CCOC(=O)c1sc(=NC(=O)c2ccc(S(=O)(=O)N(C)c3ccccc3)cc2)n(C)c1C`, the Potency is reported as 34.6 µM (active). `Cc1cc2nc3ccc(=[N+](C)C)cc-3sc2cc1N` was tested, and the Potency was “inactive”. With `COc1ccc(/C=C2/SC(=O)N(CCC(=O)Nc3ccc(C)cc3)C2=O)cc1OC` the Potency was “inactive”. In the case of `COc1ccc(/C=C2/SC(=O)N(CC(=O)Nc3cc(C)on3)C2=O)cc1OC`, the Potency is reported as “inactive”. With `NC(=O)c1ccccc1NC(=O)CC12CC3CC(CC(C3)C1)C2` the Potency was “inactive”.

From PubChem BioAssay AID492949 (National Center for Advancing Translational Sciences (NCATS), 2010)
Further: nearly all actives have a fitted effect of over 60% in size.
Potency means the concentration at half of the fitted maximal effect.
